Reference: PubChem BioAssay (Tox21)
“And” between values parts separate entries of the source, which are not always exact repeats. Equal entries are not always repeated. Inconclusive results are not listed. Where a call stands in place of a potency, no number is given. The source made the active and inactive calls. Unless noted, calls come from the whole dose curve; as a rule, active = well fitted curve in the direction sought with a large enough effect in the repeat runs; inconclusive = weak or mixed curves; inactive = no such curve, though single readings can be large; an effect the other way counts as inactive or inconclusive.

Legend:
[1] = qHTS assay for small molecule agonists of the p53 signaling pathway (AID 651631; calls by dose curve; note: nearly all actives have a fitted effect of over 15% in size; note: potency is the fitted concentration of half-maximal effect)
Procedure, shortened: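 Quantitative high-throughput format: 4,000 p53RE-bla HCT-116 cells/well, 5 h pre-incubation, 16 h compound exposure at 37 °C, 2 h room-temperature substrate step, fluorescence intensity measured.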

[2] = qHTS assay for small molecules that induce genotoxicity in human embryonic kidney cells expressing luciferase-tagged ATAD5 (AID 651632); note: nearly all actives have a fitted effect of over 15% in size
Procedure, shortened: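 A rise in luciferase signal from ATAD5-tagged HEK293T cells marks genetic stress. Cells were exposed to compounds for 16 hr at 37C, 5% CO2, then luciferase was quantified after a 30 min room-temperature incubation with Amplite.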

[3] = qHTS assay for small molecule agonists of the p53 signaling pathway - cell viability (AID 651633; calls by dose curve;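 note: p53RE-bla HCT reporter cells with a stable beta-lactamase p53 reporter; nearly all actives have a fitted effect of over 30% in size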)
Procedure, shortened: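 p53RE-bla cells, seeded at 4,000 per well and rested 5 h at 37 C/5% CO2, received compounds in DMSO for 16 h at 37 C. CellTiter-Glo was then added, and luminescence was read after 30 min at room temperature to gauge cytotoxicity.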

[4] = qHTS assay for small molecules that induce genotoxicity in human embryonic kidney cells expressing luciferase-tagged ATAD5 - cell viability (AID 651634; calls by dose curve; note: nearly all actives have a fitted effect of over 25% in size)
Procedure, shortened: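 Cytotoxicity counter-readout: after 15.5 hr compound treatment at 37C, live-cell protease activity in ATAD5-luciferase HEK293T cells measured by CellTiter-Fluor fluorescence, 30 min development at 37C.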

[5] = qHTS assay for small molecule disruptors of the mitochondrial membrane potential - cell viability (AID 720634; calls by dose curve;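 note: human HepG2 liver cancer cells; nearly all actives have a fitted effect of over 20% in size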)
Procedure, shortened: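 Cytotoxicity was quantified from ATP content by CellTiter-Glo luminescence in the same wells as the MMP dye read-out. HepG2 (2,000 cells/well) were plated overnight and exposed to compounds for 1 hr at 37 C.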

[6] = qHTS assay for small molecule disruptors of the mitochondrial membrane potential (AID 720635); note: potency is the fitted concentration of half-maximal effect
Procedure, shortened: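 HepG2 cells (2,000/well) attached overnight at 37C, then took compound for 1 hr at 37C, 5% CO2. Mito-MPS dye was added for 30 min; fluorescence was read at 490/535 nm (monomers) and 540/590 nm (aggregates).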

[7] = qHTS assay to test for compound auto fluorescence at 590 nm (red) in HepG2 cells (AID 720674)
Procedure, shortened: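 Intrinsic compound fluorescence in the red window (Ex/Em 540/590 nm) is measured in attached HepG2 cells exposed for 1 hr, DMSO vehicle as baseline, benchmarked to Rose Bengal sodium.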

[8] = qHTS assay to test for compound auto fluorescence at 535 nm (green) in HepG2 cells (AID 720675)
[9] = qHTS assay to test for compound auto fluorescence at 460 nm (blue) in HEK293 cells (AID 720678)
Procedure, shortened: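 HEK293 cells (2,000/well, medium with 10% dialyzed FBS) attached 4-5 hr, then exposed to compound overnight at 37C, 5% CO2. Blue fluorescence read at 405/460 nm, with triamterene as reference fluorophore.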

[10] = qHTS assay to test for compound auto fluorescence at 590 nm (red) in HEK293 cells (AID 720679)
Procedure, shortened: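 HEK293 cells (2,000/well, 10% dialyzed FBS) attached 4-5 hr, then dosed with compound or DMSO and incubated overnight at 37C, 5% CO2. Red fluorescence read at 540/590 nm, Rose Bengal sodium as reference fluorophore.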

[11] = qHTS assay to test for compound auto fluorescence at 535 nm (green) in HEK293 cells (AID 720680)
[12] = qHTS assay to test for compound auto fluorescence at 460 nm (blue) in HEK293 cell free culture (AID 720681)
Procedure, shortened: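 Test compounds were pinned into cell-free culture medium (DMEM with 10% FBS) and fluorescence was read directly at Ex/Em 405/460 nm. Signals were expressed as fluorescence equivalents of triamterene, with DMSO vehicle as control.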

[13] = qHTS assay to test for compound auto fluorescence at 535 nm (green) in HEK293 cell free culture (AID 720682)
Procedure, shortened: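 Measurement is a direct plate read of green fluorescence (485 nm in, 535 nm out) after compound addition to serum-supplemented DMEM lacking cells, with fluorescein used to express intensities.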

[14] = qHTS assay to test for compound auto fluorescence at 590 nm (red) in HEK293 cell free culture (AID 720683)
Procedure, shortened: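 Tox21 10K library compounds were pinned into cell-free DMEM with 10% FBS and fluorescence was read at excitation 540 nm. Activity is expressed as Rose Bengal sodium equivalency.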

[15] = qHTS assay to test for compound auto fluorescence at 590 nm (red) in HepG2 cell free culture (AID 720684)
Procedure, shortened: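 Ex 540 / Em 590 nm read of compound in cell-free MEM (10% FBS). Rose Bengal sodium reference.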

[16] = qHTS assay to test for compound auto fluorescence at 460 nm (blue) in HepG2 cell free culture (AID 720685)
Procedure, shortened: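 Cell-free plates of MEM plus 10% FBS received 23 nL compound or DMSO vehicle; blue-channel (405/460 nm) intensity scored against triamterene as reference fluorophore.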

[17] = qHTS assay to test for compound auto fluorescence at 535 nm (green) in HepG2 cell free culture (AID 720686)
[18] = qHTS assay to test for compound auto fluorescence at 460 nm (blue) in HepG2 cells (AID 720687)
Procedure, shortened: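 Cells (2,000/well in MEM with 10% FBS) attached overnight at 37 C, then were exposed to compound or DMSO for 1 hr at 37 C, 5% CO2. Fluorescence read at Ex/Em 405/460 nm, expressed as triamterene-equivalent signal.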

[19] = target: Glucocorticoid receptor (Homo sapiens) (UniProt P04150); assay: qHTS assay to identify small molecule antagonists of the glucocorticoid receptor (GR) signaling pathway (AID 720692; active = well fitted inhibition curve with a large enough effect in the signal ratio in the repeat runs, not every such curve was filed as active; the % refers to the signal ratio)
Glucocorticoid receptor (Homo sapiens), sequence (P04150 whole entry, looked up): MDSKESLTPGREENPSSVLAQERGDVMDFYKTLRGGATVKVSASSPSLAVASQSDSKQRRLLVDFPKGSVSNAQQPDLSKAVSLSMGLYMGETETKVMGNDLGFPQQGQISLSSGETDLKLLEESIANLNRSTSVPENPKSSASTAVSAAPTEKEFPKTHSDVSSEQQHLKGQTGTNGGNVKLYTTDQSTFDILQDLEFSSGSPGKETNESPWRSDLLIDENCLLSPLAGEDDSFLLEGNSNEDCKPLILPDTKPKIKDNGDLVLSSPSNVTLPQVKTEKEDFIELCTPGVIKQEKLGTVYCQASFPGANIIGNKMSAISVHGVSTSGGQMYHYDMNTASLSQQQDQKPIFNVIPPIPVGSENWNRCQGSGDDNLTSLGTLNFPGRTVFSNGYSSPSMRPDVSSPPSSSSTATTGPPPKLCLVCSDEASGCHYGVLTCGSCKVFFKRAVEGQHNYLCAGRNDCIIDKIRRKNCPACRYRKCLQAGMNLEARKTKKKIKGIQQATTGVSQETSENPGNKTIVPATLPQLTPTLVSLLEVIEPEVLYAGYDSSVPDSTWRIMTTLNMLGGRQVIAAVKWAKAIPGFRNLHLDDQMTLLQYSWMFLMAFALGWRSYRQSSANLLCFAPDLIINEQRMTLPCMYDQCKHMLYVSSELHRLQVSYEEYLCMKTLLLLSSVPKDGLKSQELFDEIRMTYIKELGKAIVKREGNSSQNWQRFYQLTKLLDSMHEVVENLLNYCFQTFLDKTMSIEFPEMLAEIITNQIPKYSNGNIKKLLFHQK
Procedure, shortened: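 Inhibition of dexamethasone-driven (5 nM final) beta-lactamase expression was measured in GRE-reporter HeLa cells over 18 h at 37C. Fluorescence was read after 2 h with the B/G FRET substrate at room temperature.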

[20] = target: Glucocorticoid receptor (Homo sapiens) (UniProt P04150); assay: qHTS assay to identify small molecule agonists of the glucocorticoid receptor (GR) signaling pathway (AID 720691; active = well fitted activation curve with a large enough effect in the signal ratio in the repeat runs, not every such curve was filed as active; the % refers to the signal ratio); conditions: GR-bla HeLa, beta-lactamase reporter ratio, 18 h; activation: at 62.4 µM (top of the series)
Procedure, shortened: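 Agonist-mode qHTS in HeLa cells stably expressing a glucocorticoid-response-element beta-lactamase reporter. Fluorescence intensity read with FRET substrate (2 h, room temperature) after 18 h compound treatment at 37 C.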

SMILES | Potency [1] | outcome [2] | Potency [3] | Potency [4] | Potency [5] | Potency [6] | outcome [7] | outcome [8] | outcome [9] | outcome [10] | outcome [11] | outcome [12] | outcome [13] | outcome [14] | outcome [15] | outcome [16] | outcome [17] | outcome [18] | Potency [19] | Potency [20]
CC(=O)Nc1cccc(O)c1 | inactive | inactive | inactive | inactive | inactive | inactive | inactive | inactive | inactive | inactive | inactive | inactive | inactive | inactive | inactive | inactive | inactive | inactive | – | –
CCCCCCCCCCCCS | inactive | inactive | inactive | inactive | inactive | inactive | inactive | inactive | inactive | inactive | inactive | inactive | inactive | inactive | – | – | inactive | – | – | –
Nc1ccccc1[N+](=O)[O-] | inactive | inactive | inactive | inactive | inactive | 48.6 µM (active) | inactive | inactive | inactive | inactive | inactive | inactive | inactive | inactive | inactive | – | inactive | inactive | inactive | –
CSCCC=O | inactive | inactive | inactive | inactive | inactive | inactive | inactive | inactive | inactive | inactive | inactive | inactive | inactive | inactive | – | inactive | inactive | – | inactive | inactive
C/C=C1/CC2C=CC1C2 (stereo unspecified) | inactive | inactive | inactive | inactive | inactive | – | inactive | inactive | inactive | inactive | inactive | inactive | inactive | inactive | inactive | inactive | inactive | inactive | inactive | inactive
CCCCCCCCCCCCc1ccccc1 | inactive | – | inactive | inactive | inactive | inactive | inactive | inactive | inactive | inactive | inactive | inactive | inactive | inactive | – | inactive | inactive | inactive | – | –
COc1cc(Cc2cnc(N)nc2N)cc(OC)c1OC | inactive | inactive | inactive | – | – | inactive | inactive | inactive | inactive | inactive | inactive | inactive | inactive | inactive | – | – | inactive | inactive | inactive | inactive
CCCCC(CC)CO (stereo unspecified) | inactive | – | inactive | inactive | inactive | inactive | inactive | inactive | inactive | inactive | inactive | inactive | inactive | inactive | inactive | inactive | inactive | – | inactive | –
C[Si](O[Si](C)(C)C)O[Si](C)(C)C | inactive | inactive | inactive | – | inactive | inactive | inactive | inactive | inactive | inactive | inactive | inactive | inactive | inactive | inactive | inactive | inactive | – | inactive | –
CC(O)COCC(C)O (stereo unspecified) | inactive | inactive | inactive | – | – | inactive | inactive | inactive | inactive | inactive | inactive | inactive | inactive | inactive | inactive | inactive | inactive | – | inactive | inactive
CCC(O)OCCCOC (stereo unspecified) | inactive | inactive | inactive | – | inactive | inactive | inactive | inactive | inactive | inactive | inactive | inactive | inactive | inactive | – | inactive | inactive | inactive | inactive | inactive
FC(F)(F)c1ccc(Cl)c(Cl)c1 | inactive | inactive | inactive | – | inactive | inactive | inactive | inactive | inactive | inactive | inactive | inactive | inactive | inactive | inactive | inactive | inactive | inactive | inactive | inactive
CCCSc1ccc2nc(NC(=O)OC)[nH]c2c1 | 320 nM (active) and 306 nM (active) | – | inactive | – | inactive | 4.52 µM (active) and 12.2 µM (active) | inactive | inactive | inactive | inactive | inactive | inactive | inactive | inactive | inactive | inactive | inactive | inactive | – | inactive
CCCCN(CCCC)CCCC | inactive | inactive | inactive | inactive | – | – | inactive | inactive | inactive | inactive | inactive | inactive | inactive | inactive | inactive | – | inactive | inactive | inactive | –
Cc1cnc(C(=O)NCCc2ccc(S(=O)(=O)NC(=O)NC3CCCCC3)cc2)cn1 | inactive | inactive | inactive | inactive | – | – | inactive | inactive | inactive | inactive | inactive | inactive | inactive | inactive | inactive | inactive | inactive | inactive | inactive | –
CC(C)CC(=O)CC(C)C | inactive | inactive | inactive | – | – | inactive | inactive | inactive | inactive | inactive | inactive | inactive | inactive | inactive | inactive | – | inactive | – | – | –
C[C@H]1C[C@@H]2[C@H]([C@@H](O)C[C@@]3(C)[C@H]2CC[C@]3(O)C(=O)CO)[C@@]2(C)C=CC(=O)C=C12 | inactive | inactive | inactive | – | inactive | – | inactive | inactive | inactive | inactive | inactive | inactive | inactive | inactive | inactive | – | inactive | – | – | –
